BLM helicase inh – qHTS Assay for Inhibitors of Bloom's syndrome helicase (BLM). recombinant BLM DNA unwinding, fluorescence dequenching. RecQ-like DNA helicase BLM (Homo sapiens), P54132. 350,000 compounds, 0.2% hits. Potency, µM (doses to about 56.1 µM), inactives show at the top dose activity change, negative = inhibition, usual class: inhibitors;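 note: plate controls were vehicle for no effect and no enzyme for full effect; nearly all actives have a fitted effect of over 35% in size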
Lamin A splicing – qHTS Assay for Modulators of Lamin A Splicing; 200,000 compounds, 0.01% hits; Potency, µM (series often up to 46.1 µM), for inactives: at the top dose ratio change, negative = inhibition, most hits filed as inhibitors; HeLa LMNA splicing GFP/RFP minigene ratio, 48 h; AID 1487, 2009; active = well fitted inhibition curve with a large enough effect in the signal ratio, with a control signal flat, not every such curve was filed as active; inconclusive = small, poorly fitted or top-dose-only effect, or effect the other way, or a change in a side signal; the % refers to the signal ratio
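S3 HeLa stable clones carrying a lamin A-EGFP splicing minigene plus DsRed2 were seeded at 600 cells/well in Opti-MEM with 2% FBS, pin-dosed and incubated 48 h at 37°C. Acumen cytometry (488 nm) gave the GFP/RFP total-intensity ratio.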
APE1 inh – qHTS Assay for Inhibitors of the Human Apurinic/apyrimidinic Endonuclease 1 (APE1). DNA repair nuclease/redox regulator APEX1 (Homo sapiens), P27695. AID 2517, 2012. 350,000 compounds, 0.35% hits. Potency, µM (series often up to 65.8 µM), for the others: top-dose activity change, negative = inhibition, actives largely listed as inhibitors. recombinant APE1, TAMRA/BHQ-2 abasic DNA cleavage fluorescence;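 note: plate controls were vehicle for no effect and reference inhibitor for full effect; nearly all actives have a fitted effect of over 55% in size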
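Measures dequenching upon AP-site incision of a 5'-TAMRA/3'-BHQ-2 THF-containing duplex, 50 nM; human APE1 0.75 nM after 15 min room-temperature exposure to compound; kinetic three-point read at one-minute spacing.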
GCN5L2 inh – qHTS Assay for Inhibitors of GCN5L2. Histone acetyltransferase KAT2A (Homo sapiens), Q92830. GCN5L2 HAT assay, ThioGlo1 CoA-SH fluorescence. Potency, µM (doses to about 58.9 µM), for inactives: at the highest dose activity change, negative = inhibition, actives largely listed as inhibitors. 390,000 compounds, 0.21% hits. AID 504327, 2011
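ThioGlo1-coupled HAT assay: 20nM GCN5L2, 70uM acetyl-CoA, 75uM H3(1-25) peptide, pH 7.5. Fluorescence read at 340/540nm at start and after 20 min at room temperature.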
TDP1 inh – qHTS Assay for Inhibitors of Tyrosyl-DNA Phosphodiesterase (TDP1). Tyrosyl-DNA phosphodiesterase 1 (Homo sapiens), Q9NUW8. Potency, µM (titrated, usually from 130 µM), for inactives: top-dose activity change, negative = inhibition, hits mostly inhibitors. 350,000 compounds, 0.28% hits. recombinant TDP1, AlphaScreen DNA substrate cleavage; note: nearly all actives have a fitted effect of over 40% in size
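Enzyme-compound mixtures sat 15 min at room temperature, followed by a 5 min reaction with 15 nM final substrate and 10 min with AlphaScreen beads. Recombinant human Tdp1 was used at 1 nM final.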
RECQ1 inh – qHTS Assay for Inhibitors of RecQ-Like Dna Helicase 1 (RECQ1) | ATP-dependent DNA helicase Q1 (Homo sapiens), P46063 | RECQ1 DNA unwinding, red fluorescence kinetic read | Potency, µM (series often up to 57.3 µM), without a hit: at the highest dose activity, negative = inhibition, actives largely listed as inhibitors | 240,000 compounds, 0.54% hits | AID 2549, 2010;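 note: plate controls were vehicle for no effect and no enzyme for full effect; nearly all actives have a fitted effect of over 30% in size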
Target sequence (P46063 whole entry, looked up): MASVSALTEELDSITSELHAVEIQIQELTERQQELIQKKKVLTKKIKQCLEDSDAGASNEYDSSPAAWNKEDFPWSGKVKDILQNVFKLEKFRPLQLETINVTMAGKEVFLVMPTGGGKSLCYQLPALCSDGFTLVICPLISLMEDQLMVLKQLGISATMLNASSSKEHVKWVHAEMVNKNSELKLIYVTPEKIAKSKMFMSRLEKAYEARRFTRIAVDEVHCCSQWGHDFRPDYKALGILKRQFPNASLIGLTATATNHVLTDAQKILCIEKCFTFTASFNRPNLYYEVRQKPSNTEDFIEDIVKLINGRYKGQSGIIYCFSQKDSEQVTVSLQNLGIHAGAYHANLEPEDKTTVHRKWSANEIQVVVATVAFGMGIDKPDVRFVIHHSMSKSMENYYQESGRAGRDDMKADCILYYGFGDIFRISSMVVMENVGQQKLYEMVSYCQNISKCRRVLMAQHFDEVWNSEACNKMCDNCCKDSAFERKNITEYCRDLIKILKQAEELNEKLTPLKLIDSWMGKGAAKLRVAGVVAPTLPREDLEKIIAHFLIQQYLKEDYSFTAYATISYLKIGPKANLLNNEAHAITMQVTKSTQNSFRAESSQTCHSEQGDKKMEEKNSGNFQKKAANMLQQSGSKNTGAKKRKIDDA
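50 nM RECQ1T1 preincubated 15 min with compound in Tris pH 8.0 buffer with MgCl2, DTT, Tween-20 and 2.5 ug/ml poly(dI-dC); started with 200 nM TAMRA/BHQ-2 forked duplex and 2 mM ATP. Unwinding read as fluorescence (525/598 nm), two reads 2 h apart.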
* = called active by the depositor; ! = not active in a repeat; [ ] = remark or other dose. Shown are actives, neighbours in structure and some others; about 0.9% of the full set was active somewhere. Unless noted, calls come from the whole dose curve; as a rule, active = well fitted curve in the direction sought with a large enough effect; inconclusive = small, poorly fitted or top-dose-only effect, or another doubt; inactive = no such curve, though single readings can be large; an effect the other way counts as inactive or inconclusive. Unless noted, % is set by controls: 0 for no effect and ±100 for the full control effect; potency is the fitted concentration of half-maximal effect.

What do the screens show for `CC(C)C[C@H](NC(=O)[C@@H]1CCCN1C(=O)[C@H](CO)NC(=O)[C@H](Cc1ccccc1)NC(=O)CNC(=O)[C@@H]1CCCN1C(=O)[C@@H]1CCCN1C(=O)[C@@H](N)CCCN=C(N)N)C(=O)O`?
BLM helicase inh: 0%; APE1 inh: 0.5µM*; GCN5L2 inh: 7%; TDP1 inh: 7%; RECQ1 inh: -4%

What do the screens show for `Cc1sc(NC(=O)c2ccco2)c(C(c2cccnc2)N2CCN(CCO)CC2)c1C` (configuration not stated)?
BLM helicase inh: -1%; Lamin A splicing: -4%[46 µM]; APE1 inh: -5%; GCN5L2 inh: -4%; TDP1 inh: 2%; RECQ1 inh: inactive

Results for Cc1cc(C)c2c(=O)n(CC(=O)NCCCN3CCOCC3)sc2n1 ?
BLM helicase inh: 1%; Lamin A splicing: 4%; APE1 inh: 1%; GCN5L2 inh: 18µM*; TDP1 inh: 8%; RECQ1 inh: -9%

What do the screens show for `Cc1ccc(C(=O)Nc2nnc(CC(=O)N/N=C/c3ccc(O)c(O)c3)s2)cc1`?
BLM helicase inh: 13µM*; APE1 inh: 1.9µM*; GCN5L2 inh: -2%

What do the screens show for `Fc1ccc(C(c2ccc(F)cc2)N2CCN(C/C=C\c3ccccc3)CC2)cc1`?
BLM helicase inh: -10%; Lamin A splicing: -13%; APE1 inh: -4%; GCN5L2 inh: 11µM*; TDP1 inh: 10%; RECQ1 inh: -1%

How did CCc1ccc(C(c2ccc(CC)cc2)C(Cl)Cl)cc1 do in these assays?
APE1 inh: 0%; GCN5L2 inh: 4%; TDP1 inh: 20µM*!; RECQ1 inh: -8%

Results for COCCN(C(=O)COC(=O)Cc1coc2cc3c(cc12)CCC3)c1c(N)n(Cc2ccccc2)c(=O)[nH]c1=O ?
APE1 inh: 9.5µM*; GCN5L2 inh: -20%; TDP1 inh: 13µM*

What do the screens show for `COc1ccc(-c2nc3ccc(C(=O)NCC(OC)OC)cc3nc2-c2ccc(OC)cc2)cc1`?
BLM helicase inh: -12%; APE1 inh: 13%; GCN5L2 inh: -14%; TDP1 inh: -1%; RECQ1 inh: 22µM*

How did NC(=O)C1CCN(c2nc(-c3ccc4c(c3)OCO4)cs2)CC1 do in these assays?
APE1 inh: -15%

How did O=C(O)C1CSC(c2ccncc2)N1 (configuration not stated) do in these assays?
BLM helicase inh: 3%; Lamin A splicing: -7%; APE1 inh: -3%; GCN5L2 inh: 0%; TDP1 inh: 0%; RECQ1 inh: 1%

How did CCCCCCNC(=O)N[C@@H](C(=O)NCCC[C@H]1CN2C(=NC[C@@H]2Cc2ccccc2)N1CCc1cccc(OC)c1)C(C)C do in these assays?
BLM helicase inh: 4%; APE1 inh: 1%; GCN5L2 inh: 40µM*; TDP1 inh: 5%; RECQ1 inh: inactive

How did CCCCn1c(O)c(/C=C/C=C/C=Nc2ccccc2)sc1=S do in these assays?
BLM helicase inh: -25%; Lamin A splicing: inconclusive; APE1 inh: -5%; GCN5L2 inh: inconclusive; TDP1 inh: 8%; RECQ1 inh: 32µM*

What do the screens show for `CN(CCCC1CCCC1)C(=O)c1cc(COc2c(F)cccc2F)on1`?
BLM helicase inh: -16%; APE1 inh: -40%; GCN5L2 inh: -12%; TDP1 inh: 79µM*

What do the screens show for `Cc1noc(NS(=O)(=O)c2ccc(N/C=C\C(=O)c3cccc4ccccc34)cc2)c1C`?
BLM helicase inh: -8%; APE1 inh: 4%; GCN5L2 inh: inconclusive; TDP1 inh: 6%; RECQ1 inh: -24%

Results for CCOC(=O)C1=C(C)N=c2s/c(=C\c3ccc(OCC(=O)O)cc3)c(=O)n2C1c1ccccc1 (configuration not stated) ?
BLM helicase inh: -5%; APE1 inh: 13%; GCN5L2 inh: -15%

Results for O=c1ccc(=O)n(-c2ccccc2)[nH]1 ?
BLM helicase inh: 0%; APE1 inh: 1%; GCN5L2 inh: -9%; TDP1 inh: 6%; RECQ1 inh: -1%

How did COc1ccc(NC(=O)COC(=O)Cc2ccc(-c3ccccc3)cc2)c(OC)c1 do in these assays?
BLM helicase inh: -6%; Lamin A splicing: -5%; APE1 inh: -4%; GCN5L2 inh: -12%; TDP1 inh: 3%; RECQ1 inh: inactive

Results for CCCCSc1nc2c(cc1C#N)CCC2 ?
BLM helicase inh: -8%; Lamin A splicing: 20%; APE1 inh: -1%; GCN5L2 inh: -11%; TDP1 inh: 1%; RECQ1 inh: -2%

How did CC(=O)NC1=NC(=O)/C(=C/c2cn(C(C)=O)nc2-c2ccccc2)S1 do in these assays?
BLM helicase inh: -2%; Lamin A splicing: inconclusive; APE1 inh: 1%; GCN5L2 inh: -23%; RECQ1 inh: -4%

Results for COc1cccc(NC(=O)CN(C)C(=O)c2cc(-c3ccco3)nc3ccccc23)c1 ?
APE1 inh: 11µM*; GCN5L2 inh: -9%; TDP1 inh: -13%[0.505 µM]

How did CSc1nc2c(c(=O)[nH]1)CCCC2 do in these assays?
BLM helicase inh: -6%; Lamin A splicing: 7%; APE1 inh: 15%; GCN5L2 inh: 2%; TDP1 inh: 4%; RECQ1 inh: inactive

Results for C/C=C(\C)C(=O)NCCN1C2=NC[C@H](C(C)C)N2C[C@@H]1Cc1ccc(OC)cc1 ?
BLM helicase inh: 38%; APE1 inh: 12%; GCN5L2 inh: 1%; TDP1 inh: 9%; RECQ1 inh: 1%

Results for COc1ccccc1NC(=O)CCCCCN1C(=O)c2cccc([N+](=O)[O-])c2C1=O ?
BLM helicase inh: -11%; APE1 inh: 0%; GCN5L2 inh: -3%

Results for O=C1C=C(O)CC(c2ccco2)C1 (configuration not stated) ?
BLM helicase inh: 64%; Lamin A splicing: -8%; APE1 inh: 3.2µM*; GCN5L2 inh: 5%; RECQ1 inh: inconclusive

Results for O=C(O)CCc1ccc(-c2cccs2)o1 ?
BLM helicase inh: 1%; Lamin A splicing: 1%; APE1 inh: inconclusive; GCN5L2 inh: -24%; TDP1 inh: 16µM*; RECQ1 inh: -21%

What do the screens show for `O=C(Cc1ccccc1)Nc1ccccc1Sc1ccccc1`?
BLM helicase inh: -13%; Lamin A splicing: inconclusive; APE1 inh: 7%; GCN5L2 inh: -8%; TDP1 inh: 0%; RECQ1 inh: -1%
